Here are results for 79 molecules from PubChem BioAssay AID485297 (National Center for Advancing Translational Sciences (NCATS), 2010).

Among all 320,000 compounds or so, about 9,100 (2.8%) were called active. Not shown: some 3% with an inconclusive outcome. The call rests on the fitted dose curve; in most records, active means well fitted activation curve with a large enough effect; inconclusive means small, poorly fitted or top-dose-only effect; inactive means no such curve, though single readings can be large or run the other way. For the sample, actives were picked, then their nearest neighbours and some compounds at random.
Potency means the concentration at half of the fitted maximal effect.

The test can be described thus: qHTS Assay for Rab9 Promoter Activators. Further: nearly all actives have a fitted effect of over 60% in size. On activation, negative = inhibition: % of control where 0% means no effect. To be noted: Huh7 Rab9 promoter-luciferase reporter, luminescence, 24 h; series mostly up to 9.22 µM; activation, negative = inhibition: at the top concentration. Summed up: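 Huh7 cells stably carrying a Rab9 promoter-luciferase reporter, 1500 cells per well in OP-MEM I with 10% FBS, treated with compound 24 hours at 37C. Luciferase activity read by luminescence after 10 minutes with Amplite reagent.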
Turning to `CCOc1cccc(NC(=O)CC#N)c1`, the “activation, negative = inhibition” value is -2.84% (inactive). On the same count and under the same terms, then `Cc1ccc(N(CC(=O)NCC2CCCO2)C(=O)CNS(=O)(=O)c2ccc(Cl)cc2)cc1` (centres undefined), with 3.13% (inactive). As to `Cc1ccc(-n2c(C)cc(C(=O)CSc3nnc4ccccn34)c2C)cc1`, the Potency is 398 nM (active).

For the molecule `Cc1c(C(=O)Nc2cccc(-c3nnc4n3CCCCC4)c2)oc2ccccc12`, the “activation, negative = inhibition” value is 0.216% (inactive). In the case of `O=C(OCc1ccccc1F)c1ccc2c(c1)OCCO2`, the Potency is 3160 nM (active). As to `Cc1ccc(-c2cn3cc([N+](=O)[O-])ccc3n2)cc1`, the Potency is 355 nM (active).

`O=C(NC(=S)Nc1ccc(Cl)cc1Cl)C1CC1`: the Potency was 2820 nM (active). On to `COc1ccc(/C(C)=N/NC(=O)c2ccc3nc[nH]c3c2)cc1`, for which the “activation, negative = inhibition” value is 0.0511% (inactive). Consider `CCOC(=O)c1cc2ccccc2n1CC(=O)c1ccccc1`, for which the “activation, negative = inhibition” value was 0.055% (inactive). Turning to `CC(C)c1ccc(Nc2nnc(SCC(=O)c3nnc(-c4ccccc4)o3)s2)cc1`, the Potency is 4470 nM (active).

`CC(C)CN(C(=O)c1cccc(S(=O)(=O)N2CCCCC2)c1)C1CCS(=O)(=O)C1` (centres undefined): the “activation, negative = inhibition” value is -0.844% (inactive).

Turning to `CCC1(CC)NC(=O)N(CC(=O)OCC(=O)c2cc(C)c(C)cc2C)C1=O`, the “activation, negative = inhibition” value is -6.43% (inactive). Take `COc1ccccc1C(=O)NCC(=O)NCCSc1ccc(Br)cc1`: the “activation, negative = inhibition” value is 3.4% (inactive). For `O=C(CNC(=O)c1cc2c(s1)CCC2)Nc1ccccc1Br`, the “activation, negative = inhibition” value was 0.482% (inactive). `OC(c1nnc(-c2ccccc2)o1)c1cccs1` (centres undefined): the Potency was 4470 nM (active).

`O=C(/C(=C/c1cccc(Cl)c1)c1nc2ccccc2[nH]1)c1ccccc1`: the “activation, negative = inhibition” value is 16.2% (inactive).

For the molecule `COc1cc(SC)ccc1C(=O)Nc1cc(C)ccn1`, the Potency was 3550 nM (active). Consider `Cc1ccc(NNC(=O)c2cccs2)cc1Cl`, for which the “activation, negative = inhibition” value is 0.177% (inactive).

With `O=C(CCc1nc(-c2ccccc2)no1)Nc1cccc(C(=O)NC2CC2)c1`, the “activation, negative = inhibition” value is 1.08% (inactive). Still for that read-out and setting: the value for `COC(=O)c1ccc(/C=N\n2c(C)nnc2C)cc1` was -5.25% (inactive). As for `CC(=O)c1ccc(NC(=O)c2sc3nc4n(c(=O)c3c2C)CCCCC4)cc1`, the “activation, negative = inhibition” value is 24.8% (inactive). As to `Nc1ncc(-c2cc3ccccc3oc2=O)s1`, the Potency is 1120 nM (active). Turning to `CCOC(=O)CC1(NC(=O)c2cc(COc3cncc(Cl)c3)on2)CCCCC1`, the “activation, negative = inhibition” value was -9.36% (inactive). On the same count and under the same terms, then `Cc1cc(C#N)c(SCC(N)=O)nc1-c1ccc(F)cc1`, with -4.05% (inactive). Still for that read-out and setting: then `CCOC(=O)c1ccccc1NC(=O)COC(=O)C(Cc1c[nH]c2ccccc12)NC(C)=O` (centres undefined), with -1.4% (inactive); and `Cc1c(NS(=O)(=O)c2cc(C(=O)NCCc3ccc(F)cc3)cc(Cl)c2Cl)c(=O)n(-c2ccccc2)n1C`, with -2.31% (inactive); and `O=C(COC(=O)C1(c2ccc(F)cc2)CCCC1)N1CCNC1=O`, with -3.66% (inactive). Turning to `N#Cc1ccccc1NC(=O)c1cccc(COc2ccc(Cl)cc2Cl)c1`, the Potency is 447 nM (active).

As for `CCC(=O)c1c[nH]c(C(=O)NCC2CCCO2)c1` (centres undefined), the “activation, negative = inhibition” value is -4.9% (inactive).

Consider `Oc1c(Br)cccc1/C=N/Nc1c(F)c(F)c(F)c(F)c1F`, for which the “activation, negative = inhibition” value was -1.3% (inactive).

With `Cc1ccc(Nc2nnc(SC(C)C(=O)NC3CC3)s2)cc1` (centres undefined), the “activation, negative = inhibition” value was 7.4% (inactive). `Cn1c(NC(=O)c2ccccc2)nc2ccccc21`: the Potency was 2820 nM (active). In the case of `Cn1nc(-c2ccccc2)c2cc([N+](=O)[O-])ccc21`, the “activation, negative = inhibition” value was -3.2% (inactive). In the case of `COc1cccc(CNC(=O)COC(=O)CN2C(=O)NC3(CCCCC3C)C2=O)c1` (centres undefined), the “activation, negative = inhibition” value is 1.12% (inactive).

As for `CC(C)Cc1nnc(NC(=O)CCNC(=O)c2ccccc2Cl)s1`, the “activation, negative = inhibition” value was 0.551% (inactive).

`O=C(COC(=O)c1ccncc1)c1ccccc1`: the “activation, negative = inhibition” value was -0.546% (inactive). With `Cc1cc(C(=O)COC(=O)CNC(=O)c2ccc(F)cc2)c(C)n1Cc1ccco1`, the Potency is 3160 nM (active). Consider `Cc1ccc(OCc2nc3ccccc3n2C)cc1`, for which the Potency was 1780 nM (active).

For `C(=N\Nc1ccc2ccccc2n1)/c1ccc2c(c1)OCO2`, the Potency was 100 nM (active).

With `COc1ccc2cc(C(=O)O)n(CC(=O)c3ccccc3)c2c1`, the “activation, negative = inhibition” value is 1.75% (inactive). Still for that read-out and setting: then `CCN(CC)CCCNC(=O)COc1ccc2oc3c(c2c1)CCCC3`, with 1.01% [at 1.84 µM] (inactive).

For the molecule `CN(C)CCN=c1cc(-c2ccccc2)oc2ccc(Cl)cc12`, the Potency was 2820 nM (active). `O=C(NCCc1ccccn1)c1nc(Cn2cc([N+](=O)[O-])cn2)no1`: the “activation, negative = inhibition” value was -0.126% (inactive).

Take `CCOc1ncccc1C(=O)OCC(=O)c1c[nH]c2ccccc12`: the “activation, negative = inhibition” value is 16.6% (inactive). Still for that read-out and setting: then `CCCCN1Cc2c(nc3cc(-c4ccccc4)[nH]n3c2=O)C1=O`, with -6.04% (inactive); and `COc1ccc2oc(=O)c(C(=O)N3CCCc4ccccc43)cc2c1`, with -2.67% (inactive). On the same count and under the same terms, the value for `CCOC(=O)N1CCN(C(=O)COC(=O)c2cccc(S(C)(=O)=O)c2)CC1` was 0.715% (inactive); that for `N#Cc1ccc(CSc2nnc3ccccn23)cc1` was -32.1% (inactive); that for `O=S(=O)(NCc1ccccc1Br)c1ccccc1Br` was -5.13% (inactive). As for `O=C(NNC(=O)c1ccco1)Nc1ccccc1`, the “activation, negative = inhibition” value is 0.351% (inactive). The same measure, in the same setting: the value for `O=[N+]([O-])c1ccc(NC(=S)N2CCN(c3ccccn3)CC2)cc1` was -1.53% (inactive). Consider `O=c1cc(CCl)nc2scc(-c3ccccc3)n12`, for which the “activation, negative = inhibition” value was -4.65% (inactive). Turning to `O=C(Cn1cc(C(=O)c2cccs2)c2ccccc21)NCc1cccs1`, the “activation, negative = inhibition” value was 18% (inactive).

As to `CC(C)COC(=O)c1ccc(NC(=O)C2C3C=CC(C3)C2C(=O)O)cc1` (centres undefined), the Potency is 2240 nM (active). As for `CCOc1ccccc1/C=N/Nc1nc2ccccc2o1`, the “activation, negative = inhibition” value is 23.1% (inactive).

As for `COc1ccc(C(=O)OCC(=O)c2cc(C)n(CC3CCCO3)c2C)cc1[N+](=O)[O-]` (centres undefined), the “activation, negative = inhibition” value is -3.62% (inactive).

For the molecule `Cc1ccc(S(=O)(=O)N(C)C)cc1NC(=O)C(C)OC(=O)c1ccc2ccccc2n1` (centres undefined), the “activation, negative = inhibition” value is -1.95% (inactive). On to `COc1ccc(OCCCC(=O)Nc2cccc(S(=O)(=O)N3CCCCCC3)c2)cc1`, for which the “activation, negative = inhibition” value was -1.93% (inactive).

Take `CN(C)C(=O)c1ccc(NC(=O)COC(=O)c2cc3c(s2)CCCCC3)cc1`: the “activation, negative = inhibition” value is 2.12% (inactive). For the molecule `C/C(=N\NC(=O)c1cccnc1)c1ccc(-c2ccccc2)cc1`, the “activation, negative = inhibition” value is 1.66% (inactive). On to `CN(C)c1ccc(-c2nnc(-c3cccnc3)o2)cc1`, for which the Potency is 1580 nM (active). As to `Cc1nc(SCC(=O)NC2CCCCC2C)c(C#N)c(C)c1C` (centres undefined), the “activation, negative = inhibition” value is 0.0606% (inactive). The same measure, in the same setting: then `Cc1ccc(S(=O)(=O)N2CC(O)C[C@H]2C(=O)OCC(=O)Nc2ccc(N3CCOCC3)cc2)cc1C` (some centres undefined), with -2.09% (inactive); and `O=C(CCNC(=O)c1ccc(Cl)cc1)NC1CCCc2ccccc21` (centres undefined), with 5.31% (inactive); and `O=C(NCCCN1CCOCC1)c1cc2c(s1)CCC2`, with 1.38% (inactive). On to `CC1CCN(C(=O)c2ccccc2NC(=O)Cc2ccccc2)CC1`, for which the “activation, negative = inhibition” value was -2.62% (inactive). For `CC1CCCC(C)N1/N=C/c1ccccc1OC(F)F` (centres undefined), the “activation, negative = inhibition” value is -0.13% (inactive). Take `COC(=O)Cn1cc(C(=O)c2cccs2)c2ccccc21`: the “activation, negative = inhibition” value was -3.45% (inactive).

Consider `CCN(CC(=O)Nc1ccccc1OC)C(=O)CC1CC2CCC1C2` (centres undefined), for which the “activation, negative = inhibition” value is -5.8% (inactive). On the same count and under the same terms, then `COc1ccc(/C=C(\C#N)C(=O)NCCCn2ccnc2)cc1`, with -7.01% (inactive); and `Cc1ccc(S(=O)(=O)c2nc(NCCCn3ccnc3)sc2Cl)cc1`, with -4.01% (inactive). For the molecule `CCC(=O)NC(=S)Nc1ccc(NC(=O)c2ccco2)c(Cl)c1`, the “activation, negative = inhibition” value is 3.12% (inactive). As for `O=C(Nc1ccc2c(c1)OCCO2)c1cnccn1`, the Potency was 2000 nM (active).

With `Cc1ccccc1-c1cc(C(=O)NCC2CC2)n(CC2CC(c3cccnc3)=NO2)n1` (centres undefined), the “activation, negative = inhibition” value is -2.34% (inactive). For `COc1ccc(OC)c(-c2csc(NC(=O)COC(=O)C3CC3)n2)c1`, the “activation, negative = inhibition” value was -2.55% (inactive). On to `CCOc1ccc(/C=N/Nc2nncc(-c3ccccc3)n2)cc1OC`, for which the “activation, negative = inhibition” value was 15.1% (inactive). The same measure, in the same setting: then `COc1ccc(/C=N/S(=O)(=O)c2ccccc2)cc1OC`, with 0.684% (inactive). Take `CCOc1ccc(OCc2cccc(C(=O)N(CC)CC)c2)cc1`: the Potency is 141 nM (active).

For `C=CCn1c(C)cc(C(=O)CN2C(=O)c3ccccc3C2=O)c1C`, the Potency is 355 nM (active).
